# Screening results deposited in PubChem BioAssay by National Center for Advancing Translational Sciences (NCATS).
# DRD3 antagonist: blocks the human D3 dopamine receptor. P35462. D3R cells, DiscoveRx beta-arrestin luminescence, antagonist mode; stronger effect = lower value. max response, negative = inhibition, %. 360,000 tested, 2.5% active. AID 652054; in the data active = max response below about -50%; inconclusive = no clear call, values can overlap the other calls
# Target sequence (P35462 whole entry, looked up): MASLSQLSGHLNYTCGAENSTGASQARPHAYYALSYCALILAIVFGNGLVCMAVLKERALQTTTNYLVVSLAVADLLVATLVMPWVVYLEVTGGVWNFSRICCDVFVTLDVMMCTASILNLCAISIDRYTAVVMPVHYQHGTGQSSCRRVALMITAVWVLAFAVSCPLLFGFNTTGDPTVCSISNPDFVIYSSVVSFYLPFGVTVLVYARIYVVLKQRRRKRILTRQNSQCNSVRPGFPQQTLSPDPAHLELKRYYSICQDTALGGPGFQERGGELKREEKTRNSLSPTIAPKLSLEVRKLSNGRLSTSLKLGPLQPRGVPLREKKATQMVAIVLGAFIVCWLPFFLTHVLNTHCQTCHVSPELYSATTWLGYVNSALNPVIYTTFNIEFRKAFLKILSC
#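 Cells plated overnight at 1500 cells/well, then exposed to library compounds with dopamine controls for 90 minutes at 37 degrees C. DiscoveRx reagent added for 30–60 minutes at room temperature; luminescence read, quantitative HTS format.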
# D3 ag: D3 dopamine receptor (human) agonism | P35462 | D3R DiscoveRx beta-arrestin cells, luminescence, 90 min | max activation, % | 410,000 tested, 0.58% active; in the data active = max activation above about 30%
#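 Agonist mode: compounds and dopamine controls were applied to plated cells for 90 min at 37 degrees C after an overnight attachment at 1500 cells/well. Luminescent read-out followed 30 - 60 minutes at room temperature with DiscoveRx detection reagent.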
# HEK293 tox: cytotoxicity counter-screen for GLP-1 receptor inverse agonists | Potency, µM (top dose mostly 38.3 µM), usual class: inhibitors | 410,000 tested, 0.13% active | HEK293 cAMP-luciferase reporter cells, luminescence, 24 h;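 note: loss of luciferase light is scored as toxicity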
#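 Luminescence readout: signal drop marks cytotoxicity. Plated cells grew 12 h at 37 °C, 5% CO2, received 23 nL compound for 24 h, then got luciferase reagent, read after 12 min at RT.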
# GLP1R inv ag: inverse agonists of human GLP-1 receptor; HEK293 GLP-1R CRE-luciferase, luminescence, 24 h; GLP-1R form is constitutively active; AID 624417; Potency, µM (top dose mostly 38.3 µM), usual class: inhibitors; 410,000 tested, 1.6% active; note: nearly all actives have a fitted effect of over 55% in size
#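 Inverse agonism was detected as reduced cAMP-driven luciferase luminescence after 24 h compound treatment. The cells were HEK293 clones expressing constitutively active human GLP-1R with the reporter. Reporter-only and GPR119 cell lines served as counterscreen controls.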
# ClpP mod: qHTS Assay for Activators of ClpP. AID 651965, 2013. purified B. subtilis ClpP, FRET peptide cleavage, 20 min. 340,000 tested, 1.9% active. Potency, µM (doses to about 57.5 µM). ATP-dependent Clp protease proteolytic subunit (Bacillus subtilis (strain 168)), P80244; active = well fitted falling curve with a large enough effect; inconclusive = small, poorly fitted or top-dose-only effect; inactive = no such curve, though single readings can be large or run the other way; note: the source files actives as falling curves though it sought activators and does not explain the sign; nearly all actives have a fitted effect of over 65% in size
# Target sequence (P80244 whole entry, looked up): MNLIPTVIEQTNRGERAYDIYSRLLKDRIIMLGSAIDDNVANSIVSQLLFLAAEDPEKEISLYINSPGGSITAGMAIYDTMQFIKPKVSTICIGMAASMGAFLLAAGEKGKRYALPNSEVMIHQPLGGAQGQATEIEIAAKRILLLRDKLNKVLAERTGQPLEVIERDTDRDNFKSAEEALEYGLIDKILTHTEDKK
#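 Purified B. subtilis ClpP, 10 microg/mL final in Tris/HCl pH8 with KCl, BSA, glycerol and Tween-20, cleaved an Abz/nitrotyrosine-quenched decapeptide. Fluorescence (ex 320, em 430) was read at 0 and 20 min at room temperature. Delta was normalized to 5.8 microM ADEP and DMSO/no-enzyme controls.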
# GLP1R ag: GLP-1 receptor (human) agonism; P43220; HEK293 GLP-1R CRE-luciferase, luminescence, 4-6 h; cells express a hypersensitive GLP-1R form; AID 624172; 380,000 tested, 0.007% active; Potency, µM (top dose mostly 45.6 µM), actives largely listed as activators
# Numbers stand for hits; . = inactive; ? = inconclusive; / = not tested or not shown. Most compounds without a hit are left out; they make up all but 5.7% or so of the library. Unless noted, calls come from the whole dose curve; as a rule, active = well fitted curve in the direction sought with a large enough effect; inconclusive = small, poorly fitted or top-dose-only effect, or another doubt; inactive = no such curve, though single readings can be large; an effect the other way counts as inactive or inconclusive.
SMILES,DRD3 antagonist,D3 ag,HEK293 tox,GLP1R inv ag,ClpP mod,GLP1R ag
Cc1cc(C)n(-c2nc(SCCN(C)C)c3c4c(sc3n2)COC(C)(C)C4)n1,.,.,?,?,?,.
Cc1cc(C)c2cc(C(=O)N(C)C3CCN(C)CC3)[nH]c2c1,?,.,.,5µM,/,.
Cc1ccc(CNC(=O)Cn2c(-c3cccs3)cc3cc(Cl)ccc32)cc1,/,.,.,.,?,/
CCOc1ccc(-c2cc3c(=O)n(Cc4nc(-c5ccc(OC)cc5OC)oc4C)ccn3n2)cc1Cl,/,.,.,.,.,.
Fc1cccc2sc(Nc3nc4cc5c(cc4s3)OCO5)nc12,.,.,.,.,14.1µM,.
CCc1ccccc1NC(=O)Cn1nnc(C(=O)Nc2ccc(OC)c(OC)c2)c1N,/,.,.,.,.,/
CC(C)OCCCn1c(=O)c2ccccc2n2c(-c3ccc(F)c(F)c3)nnc12,/,.,.,.,.,/
CCOC(=O)C1CCCN(c2nc3c(S(=O)(=O)c4ccc(Br)cc4)nnn3c3ccsc23)C1 (centres undefined),/,.,.,.,11µM,/
C=CCN=c1scc(-c2ccccc2)n1/N=C/c1ccccn1,.,.,?,11.2µM,.,.
C#CC(c1ccccc1)(c1ccccc1)n1ccnc1,.,.,.,?,.,.
CCCCNC(=O)c1cccc(-n2cnc3cccnc32)c1C,/,.,.,.,.,/
CC1(C(=O)NCCc2ccccc2)Cc2c(-c3ccc4c(c3)OCO4)ccnc2O1 (centres undefined),.,.,.,?,.,.
NC(=O)[C@@H]1CC2(CC(c3cccc(NC(=O)COc4ccc(Cl)cc4)c3)=NO2)CN1C(=O)COc1ccc(Cl)cc1 (some centres undefined),.,.,.,11µM,.,.
CCN(CC)C(=O)C1CCN(Cc2cccc(OCc3ccccc3)c2)CC1,-61.1,.,.,?,.,.
COc1cccc(C(c2nnnn2C(C)(C)C)N2CCN(C3CCCCC3)CC2)c1OC (centres undefined),.,.,.,.,.,.
N#C/C(=C\c1ccc(N2CCOCC2)o1)C(=O)NC1CCCCC1,.,.,.,.,/,?
Cc1ccc(CCNC(=O)c2cc3c(s2)-c2c(C)cccc2OC3)cc1,/,.,.,.,.,/
CCOC(=O)c1c(C)[nH]c(C)c1S(=O)(=O)NCC1CCN(Cc2cccc(Cl)c2)CC1,?,.,.,?,.,.
COc1ccc(NC(=O)Cn2c(=O)n(Cc3nc(C)no3)c(=O)c3cc4c(cc32)OCO4)cc1,/,.,.,.,.,/
COc1ccc(C(=O)CN(Cc2ccccc2)C2=NCCS2)cc1,.,.,.,?,.,.
CCc1noc(-c2ccc(N3CCCCC3C)c([N+](=O)[O-])c2)n1 (centres undefined),/,.,.,?,.,/
Cc1ccc2[nH]c(=O)c(CN(CCCO)S(=O)(=O)c3cccc4nsnc34)cc2c1,-145,.,.,.,.,.
O=C(NCc1ccco1)c1ccc2c(c1)N(Cc1cccc(Cl)c1)C(=O)c1ccccc1S2=O (centres undefined),/,59.2,.,.,.,/
CCOC(=O)C1(Cc2cccc(Cl)c2)CCCN(C(=O)c2cc(C)[nH]n2)C1 (centres undefined),?,.,.,.,28µM,.
CCN[C@@H]1C[C@H](N)[C@@H](OC2OC(CN)=CCC2N)[C@H](O)[C@H]1O[C@H]1OC[C@](C)(O)[C@H](NC)[C@H]1O (some centres undefined),/,49,/,/,/,/
SMILES,DRD3 antagonist,D3 ag,HEK293 tox,GLP1R inv ag,ClpP mod,GLP1R ag
Cn1nc(C(C)(C)C)c([N+](=O)[O-])c1C(=O)Nc1ccc(Br)cc1,.,.,.,2.82µM,.,.
COc1ccc(CCNC(=O)Cn2c(-c3cccs3)cc3cc(F)ccc32)cc1OC,/,.,.,.,.,.
Cc1ccccc1CSc1nc2ccsc2c(=O)n1CCC(C)C,/,.,.,.,.,/
O=C(NC1CCCC1)c1cccc(Cn2cc([N+](=O)[O-])cn2)c1,.,.,.,.,16µM,.
O=C(Nc1ccc(N2CCN(C(=O)c3ccccc3)CC2)c(Cl)c1)c1ccco1,.,.,.,?,.,.
O=C(CCN1C(=O)/C(=C/c2cccs2)SC1=S)N1CCCCC1,.,33.6,.,.,/,.
CC1=NN(C(=O)c2csc(C(C)C)c2)C(O)(C(F)(F)F)C1 (centres undefined),.,.,?,1.3µM,.,.
CC1(C)C2CC[C@]1(C)C(=O)N(CCCCN1CCN(c3ccccn3)CC1)C2=O,.,79.9,.,?,.,.
CC1(C(=O)Nc2ccc(Cl)c(Cl)c2)CCN1C(=O)CC1CCCC1 (centres undefined),.,.,.,14µM,.,.
Cc1ccc(-n2nc3c(=O)n(CC(=O)NCCCc4ccccc4)nc(C)c3c2C)cc1,.,.,.,?,.,.
Cc1ccc(NC(=O)Cn2c(=O)c(C(F)(F)F)nc3ccccc32)c(C)c1,/,.,.,.,.,/
Cn1c(CN2CCCC2)nc2cc(NC(=O)Nc3ccccc3)ccc21,-103,.,.,.,.,.
COc1ccc(S(=O)(=O)N2CCOC23CCN(S(=O)(=O)c2cccs2)CC3)cc1,.,.,.,.,.,.
COc1ccccc1N1CCN(C2CCN(S(=O)(=O)c3ccc4ccccc4c3)CC2)CC1,-54,.,.,?,.,.
COc1cccc(C(=O)c2sc(Nc3ccc(F)c(Cl)c3)nc2N)c1,/,.,.,.,.,/
Cc1ccc(S(=O)(=O)CC(=O)c2ccc(C(C)(C)C)cc2)cc1,.,.,.,?,28.2µM,.
COc1ccccc1N1CCN(c2ncnc3c2c(-c2ccccc2)cn3-c2cccc(C)c2)CC1,/,.,.,.,11µM,/
CCC(C)NCCOc1ccccc1C (centres undefined),-67,.,.,.,.,.
CCNC(=O)Cn1c(-c2cccs2)cc2ccccc21,/,.,.,.,28.2µM,/
CSCC[C@H](NC(=O)c1cccc([N+](=O)[O-])c1C)c1nc2ccccc2[nH]1,?,.,.,.,.,.
Cc1ccccc1OCC(O)Cn1c(=N)n(Cc2ccccc2)c2ccccc21 (centres undefined),.,.,?,8.9µM,/,.
CCCCCSc1nc2sc3c(c2c(=O)n1-c1ccc(OC)cc1)CCN(C(C)=O)C3,/,.,.,.,.,.
COc1ccc(-n2nc3cc(C)c(NC(=O)c4cccnc4)cc3n2)cc1,.,.,.,.,25µM,.
